Test results as given in the supplement of paper PMC10646978.
± gives the standard deviation.

Tests used:
Details in all cases: modulator concentration 10 µM
[1] = system: RAW-Dual (murine macrophage reporter line); experiment: NF-kB reporter (SEAP) activity fold change vs agonist alone; higher = enhanced NF-kB activity
In short: (§1)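 In 384-well plates holding 50 000 RAW-Dual murine macrophage reporter cells per well, compound at 10 μM final was pre-incubated for 1 hour at 37 °C, after which a PRR agonist was added overnight. Supernatant SEAP read with QUANTI-Blue at 620 nm absorbance reported NF-κB, and Lucia luciferase read with QUANTI-Luc luminescence reported IRF. Fold change values come from dividing each reporter signal by the mean of agonist-only control wells on the same plate, averaged over replicate plates with propagated errors.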

[2] = system: RAW-Dual (murine macrophage reporter line); experiment: IRF reporter (Lucia luciferase) activity fold change vs agonist alone; higher = enhanced IRF activity
In short: as §1

[3] = system: RAW-Dual (murine macrophage reporter line); experiment: viability score (confluency relative to resting cells, overnight) (fraction); higher = more viable, active = viable (0.7 or more)
In short: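 A compound met the cutoff when both of two confluency masks exceeded 70% of resting cells. Those masks were made with IncuCyte software from IncuCyte images of RAW-Dual macrophages treated overnight at 10 μM final. This is the basis of the viability score, which is confluency relative to resting cells.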

[4] = agonist: CpG ODN 1826 0.5 ug/mL

SMILES | NF-kB reporter [1, 4] | NF-kB reporter ([1]; agonist: LPS 0.1 ug/mL) | NF-kB reporter ([1]; agonist: MPLA […]) | IRF reporter ([2]; agonist: 3'3'-cGAMP 10 ug/mL) | IRF reporter ([2]; agonist: LPS 0.1 ug/mL) | IRF reporter ([2]; agonist: MPLA […]) | viability score [3]
COc1ccc(OC)c(Nc2nc(-c3c(C)nc4sccn34)cs2)c1 | 0.853 ± 0.073 | 0.961 ± 0.1 | 1.21 ± 0.13 | 0.925 ± 0.046 | 1.43 ± 0.094 | 1.75 ± 0.15 | 1.01 (active)
O=C(C(Cl)Cl)N1CCN(Cc2ccccc2)CC1 | 0.881 ± 0.068 | 0.67 ± 0.077 | 0.709 ± 0.072 | 0.712 ± 0.032 | 1.25 ± 0.18 | 1.28 ± 0.24 | 1.01 (active)
CCOC(=O)C1=C(C)NC(C)=C(C(=O)OC)C1c1cccc(Cl)c1Cl (configuration not stated) | 0.824 ± 0.081 | 0.603 ± 0.053 | 0.764 ± 0.068 | 1.13 ± 0.06 | 1.35 ± 0.095 | 1.03 ± 0.17 | 0.859 (active)
O=c1[nH]c(=O)n([C@H]2C[C@H](O)[C@@H](CO)O2)cc1F | 1.65 ± 0.14 | 1.02 ± 0.12 | 1.11 ± 0.028 | 0.75 ± 0.042 | 0.923 ± 0.083 | 0.863 ± 0.067 | 0.669 (inactive)
Cc1cccc(C)c1N(CC(=O)Nc1ccc(-c2ncon2)cc1)C(=O)C1CCS(=O)(=O)CC1 | 1.06 ± 0.083 | 0.939 ± 0.075 | 1.05 ± 0.024 | 0.976 ± 0.098 | 0.997 ± 0.13 | 0.982 ± 0.086 | 0.999 (active)
CCOC(=O)C(CCc1ccccc1)NC(C)C(=O)N1C(C(=O)O)CC2CCCC21 (configuration not stated) | 1.01 ± 0.28 | 0.998 ± 0.068 | 1.07 ± 0.072 | 0.878 ± 0.055 | 1.28 ± 0.21 | 1.34 ± 0.23 | 0.989 (active)
Cc1cc(=O)n(-c2ccccc2)n1C | 0.98 ± 0.18 | 1.02 ± 0.08 | 0.99 ± 0.095 | 1.02 ± 0.033 | 1.27 ± 0.18 | 1.22 ± 0.14 | 0.995 (active)
CCC(C(=O)N1CC(Nc2cnccn2)C1)c1ccccc1 (configuration not stated) | 0.995 ± 0.052 | 1.06 ± 0.12 | 0.996 ± 0.14 | 1.03 ± 0.067 | 1.24 ± 0.085 | 1.19 ± 0.09 | 0.984 (active)
O=C(CCC1CCCC1)Nc1cccc(Cl)c1 | 0.771 ± 0.061 | 0.906 ± 0.1 | 1.15 ± 0.1 | 0.943 ± 0.046 | 1.63 ± 0.11 | 1.87 ± 0.16 | 1 (active)
COc1ccc(N2CCN(C(=O)Cc3csc(NC(=O)Nc4ccccc4OC)n3)CC2)cc1 | 0.911 ± 0.069 | 1.03 ± 0.1 | 0.884 ± 0.036 | 0.784 ± 0.043 | 0.922 ± 0.073 | 0.48 ± 0.042 | 0.983 (active)
NC(=O)CN1C(=O)C2C3c4ccccc4C(c4ccccc43)C2C1=O (configuration not stated) | 1.1 ± 0.083 | 0.962 ± 0.073 | 0.965 ± 0.036 | 0.938 ± 0.065 | 0.946 ± 0.092 | 0.976 ± 0.15 | 0.995 (active)
COc1ccccc1S(=O)(=O)N1CC(Oc2nc3c(C(F)(F)F)cccc3s2)C1 | 0.935 ± 0.047 | 1.18 ± 0.097 | 1.38 ± 0.14 | 1.4 ± 0.15 | 1.43 ± 0.23 | 1.5 ± 0.4 | 1 (active)
CC1=NN(c2ccc(C)cc2)C(=O)C1=Cc1c(C)nn(-c2ccc(C)cc2C)c1O | 1.03 ± 0.08 | 0.922 ± 0.089 | 1.02 ± 0.096 | 0.986 ± 0.046 | 1.21 ± 0.2 | 1.26 ± 0.19 | 1.03 (active)
COc1cc(O)c(C(=O)Nc2nc(C(=O)NCCN(C(C)C)C(C)C)cs2)cc1OC.Cl.O.O.O | 1.01 ± 0.098 | 0.966 ± 0.13 | 0.968 ± 0.022 | 0.96 ± 0.064 | 1 ± 0.11 | 1.05 ± 0.18 | 0.997 (active)
COc1cc(Nc2ncc3c(n2)-c2ccc(Cl)cc2C(c2c(F)cccc2OC)=NC3)ccc1C(=O)O | 0.416 ± 0.036 | 0.72 ± 0.038 | 0.775 ± 0.081 | 0.974 ± 0.045 | 1.06 ± 0.062 | 1.06 ± 0.15 | 0.92 (active)
O=C1SC(=Cc2ccc([N+](=O)[O-])cc2)C(=O)N1Cc1ccccc1 | 0.98 ± 0.064 | 1.04 ± 0.069 | 0.951 ± 0.071 | 0.989 ± 0.042 | 1.5 ± 0.28 | 1.23 ± 0.12 | 1 (active)
CCCC1=NN(c2ccc([N+](=O)[O-])cc2)C(=O)C1=CNC1CC1 | 0.833 ± 0.066 | 1.15 ± 0.065 | 0.934 ± 0.056 | 0.999 ± 0.043 | 1.49 ± 0.12 | 1.18 ± 0.2 | 1.01 (active)
COC(CNS(=O)(=O)c1ccccc1Br)c1ccc(Cl)s1 (configuration not stated) | 0.968 ± 0.32 | 1.08 ± 0.1 | 1.07 ± 0.071 | 1.18 ± 0.039 | 1.01 ± 0.12 | 1.21 ± 0.24 | 0.959 (active)
O=C(OC1Cc2c(O)cc(O)cc2OC1c1cc(O)c(O)c(O)c1)c1cc(O)c(O)c(O)c1 (configuration not stated) | 0.321 ± 0.094 | 1.04 ± 0.083 | 1.02 ± 0.092 | 0.822 ± 0.029 | 1.13 ± 0.22 | 1.06 ± 0.1 | 1.01 (active)
Cc1ccc(Sc2cc(Sc3ccc(C)cc3)c3noc4c3c2C(=O)c2ccccc2-4)cc1 | 0.971 ± 0.078 | 1.03 ± 0.075 | 0.957 ± 0.09 | 0.959 ± 0.052 | 1.28 ± 0.21 | 1.49 ± 0.38 | 1.01 (active)
Clc1cccc(C=Nc2ccc(N=Cc3cccc(Cl)c3Cl)cc2)c1Cl | 0.979 ± 0.081 | 1.08 ± 0.07 | 1 ± 0.04 | 0.815 ± 0.059 | 1.05 ± 0.056 | 1.09 ± 0.12 | 1 (active)
c1ccc2nc3c(cc(N4CCOCC4)c4ccccc43)nc2c1 | 0.92 ± 0.078 | 1.04 ± 0.062 | 0.969 ± 0.14 | 0.924 ± 0.023 | 1.34 ± 0.2 | 1.08 ± 0.2 | 1.01 (active)
CN1CC(c2ccccc2)OC1=O (configuration not stated) | 1.06 ± 0.17 | 0.949 ± 0.083 | 1.08 ± 0.093 | 1.07 ± 0.033 | 1.32 ± 0.2 | 1.29 ± 0.23 | 1 (active)
Cc1nnc(C(C)C)n1C1CC2CCC(C1)N2CC[C@H](NC(=O)C1CCC(F)(F)CC1)c1ccccc1 (some centres not stated) | 0.928 ± 0.07 | 1.05 ± 0.069 | 1.03 ± 0.051 | 1.08 ± 0.2 | 0.973 ± 0.087 | 1.03 ± 0.11 | 1 (active)
c1ccc2oc(SCCCCSc3nc4ccccc4o3)nc2c1 | 0.959 ± 0.15 | 1.06 ± 0.11 | 0.949 ± 0.089 | 0.821 ± 0.037 | 1.2 ± 0.12 | 1.4 ± 0.15 | 1 (active)
CC12CC3CC(C1)CC(CC(=O)O)(C3)C2 | 1.02 ± 0.18 | 1.04 ± 0.12 | 0.994 ± 0.17 | 0.907 ± 0.029 | 1.09 ± 0.11 | 1.3 ± 0.3 | 0.526 (inactive)
